# Measurements reported in PubChem BioAssay (NCI).
# This is part of a sample that, as a whole, favours compounds with a hit. Of some 83,000 tested, about 20% had one in any assay.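 Step 1: grow cells in 96-well plates. Step 2: add test compound at a single concentration. Step 3: incubate 48 h. Step 4: record percent growth.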 Calls of active or inactive are those of the source.
# Tested on: MCF7 breast
# Experiment: NCI-60 one-dose screen, 48 h (100 = growth as untreated, 0 = no growth, -100 = all killed)
# Settings: 10 µM unless noted
# Procedure: Growth inhibition of the MCF7 human tumor cell line is measured as a screen for anti-cancer activity. Cells are grown in 96 well plates and exposed to the test compound for 48 hours. Compounds are tested at a single concentration, which is 10^-5 M for most compounds. The reported endpoint is percent growth (GI% or GIPRCNT), where numbers from 0 - 100% represent growth inhibition, and numbers from -100% - 0 represent cell death. For example, a value of 40 represents 60% growth inhibition. A value of 0 means no net growth occurred over the course of the experiment. A value of -40 indicates 40% of cells at the beginning of the experiment died by the end of the experiment. A value of -100 means all cells are dead at the end of the experiment.
# NCI-60 Human Tumor Cell Lines Screen was performed using the standard one-dose NCI protocol, which is described in more detail at https://dtp.cancer.gov/discovery_development/nci-60/default.htm.
# Compounds with GIPRCNT values below 10 were considered active. Activity score was based on GIPRCNT using the following formula: […]
# Score is 0 for GIPRCNT values of 100 or above, 50 for GIPRCNT values of 0, and 100 for GIPRCNT values of -100.
row,SMILES,growth
1,NC(=O)CSc1oc(-c2ccccc2)nc1S(=O)(=O)c1ccc(Br)cc1,75% (inactive)
2,CC1=C2[C@@H](CC1)[C@]1(C)O[C@@](C(C)C)(C[C@H]1OC(=O)[C@H](C)O)[C@H]2OC(=O)/C=C/c1ccccc1,81.6% (inactive)
3,CCCC/C=C/[C@@H]1C[C@H]1CCO,87.5% (inactive)
4,COc1ccc(/C=C(\C#N)n2nnc3cc(F)c(F)cc32)cc1,22.1% (inactive)
5,CC(=O)N1N=C(c2ccc(Nc3nc(Nc4ccccc4)nc(Nc4ccccc4)n3)cc2)CC1c1cccc([N+](=O)[O-])c1 (stereo not given),91.4% (inactive)
6,O=CN1N=C(c2cccc(Nc3ccnc4cc(Cl)ccc34)c2)CC1c1ccccc1 (stereo not given),19.3% (inactive)
7,COc1cc2c(c(OC)c1OC)CCC(c1cccc(C(=O)Nc3cccc(Cl)c3)c1)O2 (stereo not given),73% (inactive)
8,COC(=O)/C=C1/SC(=Nc2ccc(C(F)(F)F)cc2)N(CCc2c[nH]c3ccc(O)cc23)C1=O,12.5% (inactive)
9,Cc1ccccc1/C=C/C(=O)c1cccc(OCCCOc2cccc(C(=O)/C=C/c3ccccc3C)c2)c1,13.5% [3 µM] (inactive)
10,COc1ccc(-c2cc(-c3cc(OC)c(OC)c(OC)c3)c(C#N)c(=O)n2CCCCC(=O)NO)cc1,66.5% (inactive)
11,O=C1c2ccccc2-c2c1c1c(=O)[nH]c3ccccc3c1n2Cc1ccccc1,56.5% (inactive)
12,CCCn1cc2c(=O)nc3sc(Cc4ccccc4)c(C)n3c2n1,91.6% (inactive)
13,COC1=CC(c2ccc[nH]2)=N/C1=C\c1[nH]c(C)c(C)c1CCC(=O)OCc1ccccc1,3.15% (active)
14,Oc1c(I)cc(I)cc1CNCc1ccccn1,28.7% (inactive)
15,Nc1c(C(=O)Nc2ccncc2)sc2nc3c(cc12)C(O)CCC3 (stereo not given),93.8% (inactive)
16,CCCCCCCCCCC(CN(CC)CC)C(O)c1ccccc1 (stereo not given),1.87% (active)
17,COC1=CC(c2ccc[nH]2)=N/C1=C\c1[nH]c(C)c(CC(=O)NCc2ccccc2)c1C,11% (inactive)
18,N#Cc1nc(-c2ccc(F)cc2)oc1S(=O)(=O)N1CCOCC1,30.4% (inactive)
19,CN(C)CC(C)(C)C(=O)/C=C/c1ccccc1,-13.6% [25 µM] (active)
20,CCSc1nc2scc(C)c2c(=O)[nH]1,96.3% (inactive)

row,SMILES,growth
1,COc1ccc2c(c1)c(-c1nc(-c3c[nH]c4ccncc34)cs1)cn2C,-68.9% (active)
2,Cn1ccnc1C(=O)/C=C/c1ccc(C(=O)Nc2ccccc2O)cc1,10.2% (inactive)
3,N#Cc1c(-c2ccccc2)cc(-c2ccc(Nc3nc(Nc4ccc(Cl)cc4)nc(Nc4ccc(Cl)cc4)n3)cc2)nc1N,22% (inactive)
4,CC(C)C1=NOC(=O)C1=Cc1cn(-c2ccccc2)nc1-c1ccc(F)cc1,50.8% (inactive)
5,COC(=O)c1c2c(c(C)[n+]([O-])c1C)C(=O)C(NCc1cccc(OC)c1)=CC2=O,0.247% (active)
6,COc1ccc2c(c1OC)CO[C@@H]2[C@H]1c2c(cc3c(c2OC)OCO3)CCN1S(=O)(=O)c1cn(C)cn1,16.9% (inactive)
7,COc1ccc(-c2noc(C(=O)O)c2-c2cc(OC)c(OC)c(OC)c2)cc1,18.9% (inactive)
8,O=C(COc1ccc(-c2nc3cc(Cl)c(Cl)cc3[nH]2)cc1)N=Nc1c(O)[nH]c2ccc(Cl)cc12,25.6% (inactive)
9,CC(C)(Sc1cc(C(C)(C)C)c(O)c(C(C)(C)C)c1)Sc1cc(C(C)(C)C)c(OC(=O)CCCC(=O)O)c(C(C)(C)C)c1,36.2% (inactive)
10,Cc1[nH]c(C(=O)Nc2ccc(C(=O)N3CCN(c4cc5c(cc4F)c(=O)c(C(=O)O)cn5C4CC4)CC3)cc2OC(C)C)c(Cl)c1Cl,88.8% (inactive)
11,CC(=O)n1nc(C(=O)OC(C)(C)c2ccccc2)c2ccccc21,94% (inactive)
12,CCOC(=O)c1cc2c(n1C)-c1nc(NC(C)=O)sc1CCC2,61.6% (inactive)
13,COc1ccc(/C=N/C2=C(C#N)C(c3ccccc3)c3ccc4ccccc4c3O2)cc1 (stereo not given),12.2% (inactive)
14,O=C(Cn1cc(CSc2nc3ccccc3o2)nn1)Nc1ccc(F)cc1F,92.5% (inactive)
15,Nc1ncnc2c1N=C(c1ccc(Br)cc1)CC(c1cccc(Nc3ccnc4cc(C(F)(F)F)ccc34)c1)N2 (stereo not given),22% (inactive)
16,COC(=O)[C@]12CCC(C)(C)C[C@H]1[C@H]1/C(=N/OCCc3nn[nH]n3)C[C@@H]3[C@@]4(C)CC[C@H](OC(C)=O)C(C)(C)[C@@H]4CC[C@@]3(C)[C@]1(C)CC2,20.9% (inactive)
17,COC1=CC(c2ccc[nH]2)=N/C1=C\c1[nH]c(C)c(CC(=O)OCc2ccccc2)c1CCC(=O)OCc1ccccc1,4.14% (active)
18,O=C1/C(=C/c2ccccc2Br)COc2ccc(O)cc21,9.13% (active)
19,CC/C(=C(/c1ccc(Cl)cc1)c1ccc(OCCN(C)C)cc1)c1ccc(Cl)cc1,20.5% (inactive)
20,CCOC(=O)c1c(NC(=O)c2cccc(C(F)(F)F)c2)sc2c(CN(C)C)c(O)ccc12,26.3% (inactive)
